# Screening results deposited in PubChem by several laboratories.
# Hits are enriched below; roughly 3.8% of the tested compounds scored in any of these assays.
# CR mimetic SO = yeast age-related superoxide inhibition as caloric restriction mimetic. S. cerevisiae aged cells, superoxide DHE fluorescence; hits give low values. superoxide response (% of plate mean), % at 10 µM. 330,000 compounds, 0.18% hits. AID 2690;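 active = superoxide response under a set limit, about three screen SD below normal, cut at about 65% in these data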;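 also: yeast aged for seven days with compound at 30 °C before DHE staining; 100% = average MFI of all compound-treated wells on the plate with controls excluded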
# aDG glyco up = increases alpha dystroglycan glycosylation. Pro5-aDG cells, alpha-DG glycosylation AlphaScreen (IIH6); 0% Pro5, 100% B10-LARGE cell signal. activation, % at 10 µM. 360,000 compounds, 0.22% hits. AID 624168;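 active = activation of at least 8% versus controls, or a plate z-score of at least 8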;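 also: Pro5 are CHO cells carrying HIG-tagged alpha-DG that lacks glycosylation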
# FAS-TE inh = FAS thioesterase (human) inhibition | 360,000 compounds, 0.67% hits | recombinant FAS-TE, OMFH fluorogenic substrate, fluorescence endpoint | P49327 | inhibition, % at 15 µM;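 active = compounds whose normalised, plate-corrected inhibition of enzyme fluorescence in the single-dose primary screen is 50% or more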;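 also: 0% = DMSO with enzyme and 100% = substrate without enzyme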
# SUMO Mot1 rescue = blocks SUMOylation pathway, rescuing yeast Mot1-301 growth; S. cerevisiae Mot1-301 growth rescue, ATP luminescence, 38.5C; percent above DMSO median, 100 means doubled; growth rescue, % at 18.8 µM; 320,000 compounds, 1% hits; AID 2716;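 active = every valid replicate shows activation above 250% relative to neutral control wells; inactive = the rest, any valid replicate at or below 250%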;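 also: OY570 slx delta 5 strain wells were the positive control but not used for scaling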
# Cardio protect = protects H9c2 cardiomyocytes from peroxide injury; H2O2 injury protection, ATPLite, 2 h; 360,000 compounds, 0.63% hits; AID 588492; protection from H2O2 cell death, % at 20 µM;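 active = compounds giving at least 50% protection of heart cells from peroxide-induced death in the single-dose screen, raw or plate-pattern-corrected value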;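 also: 0% = DMSO wells with peroxide and 100% = DMSO wells without peroxide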
# MPTP inh = blocks calcium-induced mitochondrial swelling. 360,000 compounds, 1.4% hits. isolated mouse mitochondria, Ca2+ swelling absorbance, 30 min. AID 602449. inhibition, % at 10 µM;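 active = inhibition of 50% or more, scaled per plate between neutral and stimulator controls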;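 also: 0% = DMSO wells given calcium and 100% = 1 mM EGTA wells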
# Yeast Mot1 SUMO = SUMO pathway inhibitors in yeast Mot1-301 growth; 2,300 tested, under 10 active; shares compounds with SUMO Mot1 rescue; S. cerevisiae Mot1-301 galactose growth, ATP luminescence, 24 h; -100 = growth of slx-deleted rescue strain; growth activity, percent, % at 42 µM;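 active = Signal drops as the depositor expects, and the fitted half-maximal dose is no more than ten times the top valid tested dose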;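 also: more negative values mean stronger growth rescue toward the control strain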
# * marks the source's active call; other numbers are inactive results; i = inactive; . = no result given; + = active, no number.
SMILES,CR mimetic SO,aDG glyco up,FAS-TE inh,SUMO Mot1 rescue,Cardio protect,MPTP inh,Yeast Mot1 SUMO
O=C(CNC(=O)C1CCCCC1)NCCCO,124.7,0.1,-6.9,-9.8,2.6,-0.5,.
COc1cc(C(=O)NCCOc2ccccc2)cc(OC)c1OC,69.9,0.0,-2.8,-2.6,2.5,-0.9,.
CC1=NN(c2ccccc2)C(=O)C1=Cc1ccccc1,.,0.0,-2.8,.,0.7,11.4,.
CC1(c2nnc(-c3cccc(Cl)c3)o2)CC(c2ccc(F)cc2)=NO1 (stereo not given),.,0.1,15.5,-6.5,-12.2,-0.3,.
O=C(CCN(CCO)Cc1ccccc1)Nc1ccc(Br)cc1,100.7,0.2,5.2,10.0,7.6,1.0,.
CC1CCCCN1C(=O)CN1C(=O)NC2(CCCCC2C)C1=O (stereo not given),129.9,0.0,-8.0,-12.9,3.5,-1.8,.
CCCc1nn(C(=O)c2ccccc2)c2c1C(=O)CC(C)(C)C2,79.2,-0.1,-0.5,-5.3,3.7,0.7,.
CCN(CC(=O)N1CCCCCC1)S(=O)(=O)c1ccc(Cl)cc1,91.6,-0.1,0.5,+,-4.2,-0.1,-0.4
OCc1cccc[n+]1CCc1ccccc1,106.0,-0.1,-10.2,512.9,2.8,2.4,.
Cc1cc(C)cc(OC(=O)CS(=O)c2ccc(C(F)(F)F)cc2[N+](=O)[O-])c1 (stereo not given),i,-0.1,21.3,511.2*,-11.8,0.9,-0.7
Cc1ccc2nc(NC(=O)C3CCN(S(=O)(=O)c4cccnc4)CC3)sc2c1,108.0,0.2,1.3,774.5*,16.4,-1.2,0.3
CCOc1ccc(C)cc1S(=O)(=O)n1nc(C)cc1C,91.8,0.4,-3.5,477.2*,7.8,1.8,-0.4
O=C(NCc1cccc(C(F)(F)F)c1)c1ccc2sc([C@@H]3O[C@H](CO)[C@H](O)[C@H](O)[C@H]3O)nc2c1,.,-0.2,-3.8,.,2.7,0.0,.
O=C1NC2(CCCCO2)CO1 (stereo not given),95.4,-0.2,-17.6,661.3*,0.2,-0.3,0.4
C=CCNC(=O)c1onc(CSc2cccc(C)c2)c1C(=O)O,85.9,-0.2,-3.1,774.6*,-1.1,0.2,0.6
O=C(O)CCSc1ccc([N+](=O)[O-])cc1[N+](=O)[O-],114.7,0.7,12.5,362.8*,-0.1,-3.9,-0.8
COCc1[nH][nH]c(=O)c1C=Nc1ccc(OC(F)(F)F)cc1,100.6,-0.5,-8.3,800.9*,10.6,1.1,-0.2
CCCCn1c(CN2CCOCC2)nc2c1c(=O)n(C)c(=O)n2C,99.4,-0.1,-4.4,-7.3,-0.7,-0.8,.
COc1cc(/C=N/NC(=O)c2cccc([N+](=O)[O-])c2)ccc1O,97.2,-0.5,-2.5,+,7.5,-1.3,-0.4
COc1ccc(C(=O)N2CCN(c3ccc(NC(=O)c4cccnc4)cc3)CC2)cc1,105.8,0.2,-2.6,457.7*,-1.0,1.3,0.5
CN(C)C(=O)CNC(=O)C1CCCCC1,105.6,0.0,-9.6,+,10.2,-2.2,0.1
O=C(COC(=O)C1CCC1)Nc1cccc(S(=O)(=O)N2CCOCC2)c1,115.7,-0.1,4.5,11.0,3.9,0.1,.
COc1cc(CN2CCN(c3ncccn3)CC2)cc(OC)c1,100.5,0.0,-2.6,534.2*,0.1,2.0,0.1
O=C1CN(C(=O)c2ccccc2F)C(c2ccccc2)c2cc(Cl)ccc2N1 (stereo not given),110.6,-0.1,0.0,603.5*,13.0,-1.6,0.2
O=C(COC(=O)c1ccccc1SCC(=O)N1CCCC1)NC1CCCCC1,103.2,-0.3,-3.7,792.0*,-1.7,-1.8,0.2
CCCCCCCCN1C(=O)[C@H](CC(=O)N2CCN(C(=O)c3ccco3)CC2)C[C@@]2(C(=O)OC)CCCCC=C12,.,0.1,9.8,.,.,-2.7,.
O=C1CN(C(=O)COC(=O)COc2ccc3c(c2)CCC3)c2ccccc2N1,98.6,0.3,9.4,586.2*,-4.9,0.3,0.2
CNC(=O)C(=O)N1CCC2(CC1)OCCN2S(=O)(=O)c1ccc(C)cc1,102.8,-0.2,-2.7,4.4,2.3,-1.9,.
C#CCN(C[C@@H]1[C@@H](OC(=O)Nc2cccs2)[C@@H](OC(=O)Nc2cccs2)Cn2c(=O)n(CCCCCC)c(=O)n21)S(=O)(=O)c1ccc(C)cc1,.,0.0,21.1,.,-10.1,-0.7,.
